Bioassay records as filed in PubChem.
Rows were chosen to be rich in hits. Some 27% of all compounds tested hit in one or more screens of this group.
sEH inh = soluble epoxide hydrolase (human) inhibition | P34913 | recombinant human sEH enzymatic activity assay | inhibition, % at 2 µM | hit rate 0.34% among 91,000 | AID 707; in the data active = inhibition above about 80%
CYP2C9 inh = blocks human cytochrome P450 2C9 | P11712 | CYP2C9 Supersomes, luciferin-H conversion, luminescence | inhibition, % at 5 µM | AID 777 | hit rate 20% among 96,000;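 active = blocking of liver enzyme CYP2C9 beyond about 50% at 5 µM, limit read from the data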
sEH act = increases human soluble epoxide hydrolase activity | purified human sEH enzymatic activity, activator screen | P34913 | activation, % at 2 µM | hit rate 0.04% among 91,000 | AID 717; in the data active = activation above about 37%
CYP2C19 inh = inhibitors of human CYP2C19; CYP2C19 Supersomes, luciferin-H EGE luminescence, 30 min; P33261; inhibition, % at 5 µM; hit rate 21% among 96,000;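 active = CYP2C19 inhibition above a set limit at 5 µM in the primary screen, cut at about 50% in these data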
Target sequence (P33261 whole entry, looked up): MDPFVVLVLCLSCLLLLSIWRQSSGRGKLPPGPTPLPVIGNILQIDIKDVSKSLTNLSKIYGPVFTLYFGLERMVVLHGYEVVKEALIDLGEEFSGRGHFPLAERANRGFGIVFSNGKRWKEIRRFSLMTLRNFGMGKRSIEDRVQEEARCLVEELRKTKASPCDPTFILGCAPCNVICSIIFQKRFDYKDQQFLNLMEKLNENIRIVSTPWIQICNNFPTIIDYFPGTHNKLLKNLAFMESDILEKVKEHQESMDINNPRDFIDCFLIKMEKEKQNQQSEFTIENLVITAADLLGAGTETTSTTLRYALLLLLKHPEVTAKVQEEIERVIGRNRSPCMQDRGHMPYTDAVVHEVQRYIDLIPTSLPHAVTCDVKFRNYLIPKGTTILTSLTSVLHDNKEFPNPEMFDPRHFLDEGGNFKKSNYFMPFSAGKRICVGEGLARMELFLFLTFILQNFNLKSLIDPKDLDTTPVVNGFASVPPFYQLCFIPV
CYP2C9 activ = increases human cytochrome P450 2C9 activity. activation factor at 5 µM. recombinant CYP2C9, luciferin-H conversion, luminescence; active compounds read high; factor 1 = untreated enzyme, 0 = blocked. P11712. AID 1024. hit rate 1.4% among 96,000;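 active = activation factor of 2 or more for CYP2C9 at a 5 µM dose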
CYP2C19 act = increases human CYP2C19 enzyme activity; P33261; recombinant CYP2C19, luciferin-H EGE luminescence; active compounds read high; 0 = fully inhibited enzyme, 1 = untreated enzyme; activation factor at 5 µM; 96,000 tested, under 10 active; AID 1025;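 active = activation factor of at least 2 at 5 µM in the primary screen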
Of the large screens only hits and unclear results are named; the others gave an inactive call.

COCCN(CCOC)c1nc(S(=O)(=O)c2ccc(C)cc2)c(Cl)s1	CYP2C9 inh 55.8, CYP2C19 inh 81.2
COC(=O)C1=C(C)N(c2ccc(F)c(Cl)c2)C(=O)C1	CYP2C9 inh 52
COC(=O)c1[nH]c2cccc(OC)c2c1NC(=O)CCN1CCC(C(N)=O)CC1	none
Cc1ccccc1NC(=O)C1CCCN1S(=O)(=O)c1cccc2cccnc12 (stereo not given)	CYP2C9 inh 95.5, CYP2C19 inh 67.0
Cc1ccc(S(=O)(=O)Nc2nc3ccc(S(=O)(=O)N4CCCC4)cc3s2)cc1	CYP2C9 inh 98
CC(C)(C)N1CC(COc2ccccc2)OC1=O (stereo not given)	CYP2C19 inh 71
CCCS(=O)(=O)NCCc1cc2ccc(OC)cc2[nH]c1=O	none (no result: sEH inh, sEH act)
COc1ccc(N2C(=O)c3ccccc3NC23C(=O)N(C)c2ccccc23)cc1 (stereo not given)	none
CCN(CC)c1ccc(C2N(C(=O)N3CCOCC3)CCN2S(=O)(=O)c2ccc(C)cc2)cc1 (stereo not given)	none
O=S1(=O)CCN2C(Cc3ccc(SC(F)F)cc3)=CSC2=N1	none
Cc1ccc(-c2noc(C3CCCN(C(=O)c4c(F)cccc4F)C3)n2)cc1 (stereo not given)	CYP2C9 inh 91, CYP2C19 inh 78
CCS(=O)(=O)N1Cc2ccccc2CC1C(=O)Nc1ccc(NC(C)=O)cc1 (stereo not given)	none
O=C(Nc1ccc2c(c1)OCCO2)C1CCN(C(=O)c2ccc(F)cc2)CC1	none
Cc1cc(O)c(C=Nc2cccc(Cl)c2)c(=O)o1	none (no result: sEH inh, sEH act)
O=S(=O)(c1cnc[nH]1)N1CCN(c2ccc(Cl)cc2)CC1	CYP2C9 inh 80.6, CYP2C19 inh 96.3 (no result: sEH inh, sEH act)
CCOC(=O)C1CCN(c2ncnc3c2[nH]c2cccc(OC)c23)CC1	CYP2C9 inh 50.9, CYP2C19 inh 60.8
COc1ccc(N(CC(=O)Nc2ccc(F)c(Cl)c2)S(=O)(=O)c2c(C)noc2C)cc1	none
COc1ccc(CN(C(=O)c2oc3ccccc3c2C)C2CCS(=O)(=O)C2)cc1OC (stereo not given)	CYP2C9 inh 95.6, CYP2C19 inh 75.2
Cc1ccc(C(=O)N(c2c(C)n(C)n(-c3ccccc3)c2=O)C(C)C)cc1	none
COc1ccc(S(=O)(=O)N2CCN(Cc3cccc(Cl)c3)CC2)cc1	CYP2C9 inh 61, CYP2C19 inh 94
O=C(C1CCCN(S(=O)(=O)c2cccs2)C1)N1CCN(C2CCCCC2)CC1 (stereo not given)	none (no result: sEH inh, sEH act)
CC1(C)CC(=O)C(C=NCCO)=C(O)C1	none
COC(=O)Cn1ncn2c(cc3oc(C)cc32)c1=O	none
C=CCn1c(SCC(=O)c2ccccc2)nnc1-c1ccc2c(c1)OCO2	CYP2C19 inh 77.3
COc1ccc(NC(=O)C2CCCN2S(=O)(=O)c2cccc3cccnc23)c(OC)c1 (stereo not given)	CYP2C9 inh 91.8
COC(=O)c1cc(OC)c(OC)cc1NC(=O)CSc1nnnn1Cc1ccccc1	CYP2C9 inh 81.8, CYP2C19 inh 74.8
COc1ccc(NC(=O)C(C/C=C(/C)Cl)C(C)=O)cc1 (stereo not given)	none (no result: CYP2C9 inh, CYP2C19 inh, CYP2C9 activ, CYP2C19 act)
COc1ccc(CCNC(=O)CCNS(=O)(=O)c2cccc3nsnc23)cc1OC	CYP2C19 inh 72.5 (no result: sEH inh, sEH act)
Cn1c(=O)c2c(nc(SCCCC#N)n2Cc2c(F)cccc2Cl)n(C)c1=O	CYP2C9 inh 59
CC(=O)Oc1ccc(C(=O)Nc2cc(C)ccc2NC(=O)COc2ccccc2)cc1	CYP2C9 inh 58.4
O=C(c1cn(-c2ccccc2)nc1-c1ccncc1)N1CCCCC1	CYP2C19 inh 52.1
COc1ccc(C2NCCn3cccc32)cc1 (stereo not given)	none (no result: CYP2C9 inh, CYP2C19 inh, CYP2C9 activ, CYP2C19 act)
O=C(N=c1nc2ccccn2s1)c1ccccc1	CYP2C19 inh 76 (no result: sEH inh, sEH act)
C=CCc1cccc2cc(C(=O)N3CCN(C(=O)c4ccco4)CC3)c(=O)oc12	CYP2C9 activ 2.3
CCOC(=O)Cn1ncc2c(=O)oc3ccccc3c21	none (no result: sEH inh, sEH act)
CCN(CC)C(=O)c1ccc(C(=O)c2ccccc2)cc1	none
C=CCSc1nc(-c2ccccc2)c(C#N)c(=O)[nH]1	none
NC(=O)C1CCN(C(=O)CN2CCN(c3cccc(C(F)(F)F)c3)CC2)CC1	none
CC(C)CCn1c(N)c(S(=O)(=O)c2cccs2)c2nc3ccccc3nc21	CYP2C9 inh 85
Cc1nc2c(C(=O)N3CCCC3)cnn2c(C)c1Cc1c(F)cccc1Cl	CYP2C19 inh 54
CCOC(=O)CN(C(=O)CSc1nnc(-c2cccc(OC)c2)o1)c1ccc(F)cc1	CYP2C9 inh 92, CYP2C19 inh 85
CC(NS(=O)(=O)c1ccc(F)cc1)C(=O)NCc1ccncc1 (stereo not given)	CYP2C9 inh 65, CYP2C19 inh 94
N#Cc1c(NC(=O)Cn2c(=O)oc3ccccc32)oc(-c2ccccc2)c1-c1ccccc1	CYP2C9 inh 76
O=C(CCSc1nc(-c2ccco2)cc(C(F)(F)F)n1)N1CCN(c2ccccc2)CC1	CYP2C9 inh 76, CYP2C19 inh 81
CCOC(=O)c1cccc(NC(=O)CN(c2ccc(C)cc2)S(=O)(=O)c2c(C)n[nH]c2C)c1	CYP2C9 inh 82.3, CYP2C19 inh 61.1
CC1(C)Cc2c(c(N3CCOCC3)nc3sc(-c4ccc(C(=O)O)o4)c(N)c23)CO1	none (no result: CYP2C9 inh, CYP2C19 inh, CYP2C9 activ, CYP2C19 act)
O=c1[nH][nH]c(-c2ccccc2)c1C=Nc1cccc(Cl)c1	CYP2C19 inh 52.8
CS(=O)(=O)N(CC(=O)Nc1cc(Cl)ccc1Cl)c1ccccc1	CYP2C9 inh 64.8
CCCCn1c(SCC(=O)c2ccc3c(c2)OCCO3)nnc1-c1ccoc1C	CYP2C9 inh 90, CYP2C19 inh 96
CCCCn1c(-c2ccc([N+](=O)[O-])cc2)n[nH]c1=S	none
O=C(CSc1oc(-c2cccs2)nc1S(=O)(=O)c1ccccc1)NC1CCCCC1	none
Cn1[nH]c(=O)c(Cl)c(Cl)c1=O	none
Cc1ccc2nc(SCC(=O)Nc3ccc4sc(C)nc4c3)c(C#N)cc2c1	none
COc1cccc(C(CC(=O)NCc2ccco2)NS(=O)(=O)c2ccc(C)cc2)c1OC (stereo not given)	CYP2C19 inh 81 (no result: sEH inh, sEH act)
CC1=CC(=NOC(=O)c2cccc([N+](=O)[O-])c2)C=C(C)C1=O	none
O=C(COc1ccc(S(=O)(=O)N2CCOCC2)cc1)Nc1ccc(Cl)c(C(F)(F)F)c1	CYP2C9 inh 53.1
COc1ccc(CCN2C(=O)CC(NCCc3ccc(S(N)(=O)=O)cc3)C2=O)cc1OC (stereo not given)	none
CCCOC(=O)C1=C(C)NC2=C(C(=O)CCC2)C1c1cccc(OC)c1OC (stereo not given)	CYP2C19 inh 78
COc1ccc(C2Nc3ccccc3C(=O)N2Cc2ccccc2)cc1CSc1ccccn1 (stereo not given)	none
Cc1cc(C)n(-c2nc3nonc3nc2Nc2cccc(C)c2C)n1	none
O=C(CCC(=O)N1CCN(S(=O)(=O)c2ccc(Cl)cc2)CC1)NC1CCCc2ccccc21 (stereo not given)	none
Cc1nc(NC(=O)CSc2nc3cccnc3n2Cc2ccccc2)sc1C	CYP2C9 inh 59, CYP2C19 inh 63
Cc1ccc(F)cc1NC(=O)Cc1ncc(C(F)(F)F)cc1Cl	CYP2C19 inh 50.9 (no result: sEH inh, sEH act)
